The record followed here is PubChem BioAssay AID720492 (Broad Institute, 2013).

Active and inactive are the calls of the source.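 How the source made its calls: active means unnormalized dose curve rising to cross level 40 at or below the top tested dose; inconclusive means flat fit at moderately raised activity, or poor fit; inactive means the rest.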

This test can be described thus: miR-27b level by RT-PCR, dose response, miR-122 / miR-27b project, Huh7 cells, cherry-pick, activator set (AID 720492). The conditions noted are these: Huh7 miR-27b levels, qRT-PCR, 48 h; series mostly up to 35 µM. Background: Real-time PCR tracks product formation cycle by cycle.
In the case of `COc1cccc(-c2ccc3c(c2)O[C@H](CN(C)C(=O)C2CCOCC2)[C@H](C)CN([C@@H](C)CO)S3(=O)=O)c1`, the outcome was inactive.
The result for `C[C@@H]1CN([C@H](C)CO)S(=O)(=O)c2ccc(C#Cc3ccncc3)cc2O[C@H]1CN(C)C(=O)C1CCOCC1` reads “inactive”; that for `CN1C(=O)c2cc(NC(=O)c3cccc(F)c3)ccc2OC[C@H]2O[C@H](CC(=O)O)CC[C@H]21`, “inactive”; that for `C[C@H]1CN([C@@H](C)CO)C(=O)c2cc(-c3ccc(C#N)cc3)cnc2O[C@H]1CN(C)C(=O)c1ccccc1`, “inactive”.
The result for `COCC(=O)N(C)C[C@H]1Oc2cc(-c3ccc(C#N)cc3)ccc2S(=O)(=O)N([C@@H](C)CO)C[C@H]1C` reads “inactive”; that for `CN1C(=O)c2cc(NC(=O)c3cccc(F)c3)ccc2OC[C@@H]2O[C@@H](CC(=O)O)CC[C@H]21`, “inactive”.
Turning to `COc1cccc(C(=O)Nc2ccc3c(c2)C(=O)N(C)C[C@@H](OC)[C@@H](C)CN[C@@H](C)CO3)c1`, the call was inactive.
The entry for `C[C@H](CO)N1C[C@H](C)[C@@H](CN(C)C(=O)C2CCOCC2)Oc2cc(C#Cc3ccncc3)ccc2S1(=O)=O` is “inactive”; for `CCCC#Cc1ccc2c(c1)O[C@H](CN(C)C(=O)c1ccncc1)[C@H](C)CN([C@@H](C)CO)S2(=O)=O` it is “inactive”.
Consider `CO[C@@H]1CN(C)C(=O)c2cc(NC(=O)c3cccc(Oc4ccccc4)c3)ccc2OC[C@H](C)NC[C@@H]1C`, for which the compound was called inactive.
The result for `CO[C@@H]1CN(C)C(=O)c2cc(NC(=O)c3ccc4c(c3)OCO4)ccc2OC[C@H](C)NC[C@@H]1C` reads “inactive”; that for `C[C@H]1CN([C@@H](C)CO)S(=O)(=O)c2ccc(C#Cc3ccncc3)cc2O[C@H]1CN(C)C(=O)C1CCOCC1`, “inactive”.
Consider `COc1ccc(S(=O)(=O)N(C)C[C@@H]2Oc3ncc(/C=C/c4ccccc4)cc3C(=O)N([C@@H](C)CO)C[C@@H]2C)cc1`, for which the compound was classed as inactive.
The result for `C[C@@H]1CN([C@H](C)CO)S(=O)(=O)c2ccc(/C=C/c3ccccc3)cc2O[C@@H]1CN(C)C(=O)c1cccnc1` reads “inactive”; that for `COCC(=O)N(C)C[C@@H]1Oc2ncc(-c3ccc(C#N)cc3)cc2C(=O)N([C@@H](C)CO)C[C@@H]1C`, “inactive”.
The result for `C[C@H](CO)N1C[C@H](C)[C@H](CN(C)C(=O)C2CCOCC2)Oc2cc(C#Cc3ccncc3)ccc2S1(=O)=O` reads “inactive”; that for `Cc1cccc(NC(=O)Nc2ccc3c(c2)C(=O)N(C)[C@@H]2CC[C@H](CC(=O)NCc4ccccc4Cl)O[C@H]2CO3)c1`, “inactive”.
The result for `C[C@H]1CN([C@@H](C)CO)C(=O)c2cc(-c3ccc(C#N)cc3)cnc2O[C@H]1CN(C)C(=O)Nc1ccc(C(F)(F)F)cc1` reads “inactive”; that for `COc1ccc(-c2cnc3c(c2)C(=O)N([C@@H](C)CO)C[C@H](C)[C@H](CN(C)S(=O)(=O)c2ccc(OC)cc2)O3)cc1`, “inactive”.
Take `C[C@@H]1CN([C@@H](C)CO)S(=O)(=O)c2ccc(C#Cc3ccncc3)cc2O[C@H]1CN(C)C(=O)C1CCOCC1`: the compound was called inactive.
The result for `COCC(=O)N(C)C[C@H]1Oc2cc(C#Cc3cccnc3)ccc2S(=O)(=O)N([C@H](C)CO)C[C@H]1C` reads “inactive”.
